# SW480 rereplic: A quantitative high throughput screen for small molecules that induce DNA re-replication in SW480 colon adenocarcinoma cells | SW480 DNA re-replication, Hoechst DNA content imaging, 48 h | 1.8% of 340,000 active | Potency, µM (top dose mostly 46.1 µM), for the others: at the highest dose re-replication activation, usual class: activators | AID 624297, 2012; note: % of control where 0% means no effect; nearly all actives have a fitted effect of over 55% in size
#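 SW480 cells exposed to compounds for 48 hr at 37 C, 5% CO2, then Hoechst-stained 40 min. Nuclear DNA content imaged by fluorescence scanning (405 nm excitation, 500-530 nm emission); re-replication scored as increased high-intensity nuclei.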
# MCF10A rerep: A quantitative high throughput screen for small molecules that induce DNA re-replication in MCF 10a normal breast cells | MCF 10A DNA re-replication, Hoechst nuclear intensity, 48 h | Potency, µM (series often up to 46.1 µM), without a hit: at the top dose activity, positive = re-replication, actives largely listed as activators | 2.9% of 350,000 active | AID 624296, 2012; note: % of control where 0% means no effect; nearly all actives have a fitted effect of over 50% in size
# ELG1 repair inh: qHTS screen for small molecules that inhibit ELG1-dependent DNA repair in human embryonic kidney (HEK293T) cells expressing luciferase-tagged ELG1; 2.3% of 330,000 active; Potency, µM (highest dose often 46.1 µM), inactives show at the highest dose activity change, negative = inhibition, most hits filed as inhibitors; HEK293T ELG1-luciferase reporter, luminescence, 16 h; DNA damage induced by 5-fluorouridine; note: % is set by controls: 0 for no effect and ±100 for the full control effect; nearly all actives have a fitted effect of over 55% in size
#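 Cells (2,000 per well) received 5-fluorouridine plus test compound or DMSO and were incubated 16 hr at 37 °C, 5% CO2. Luciferase activity was read by luminescence 30 min after ONE-Glo addition; signal suppression marked inhibition of damage-induced ELG1 function.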
# KB-3-1 cytotox: qHTS assay for MDR1-selective chemotherapeutics: Primary screen using the parental adenocarcinoma cell KB-3-1 | 1.4% of 400,000 active | Potency, µM (doses to about 46.1 µM), most hits filed as cytotoxic | KB-3-1 viability, CellTiter-Glo ATP luminescence, 72 h; note: % is set by controls: 0 for no effect and ±100 for the full control effect; nearly all actives have a fitted effect of over 60% in size
#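 Cytotoxicity measured as CellTiter-Glo luminescence after 72 h at 37 C. Compound titrations were pinned onto drug-naive KB-3-1 parental adenocarcinoma cells grown in DMEM with 10% FBS, and normalized data fitted to concentration-response curves.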
# KB-V1 cytotox: qHTS assay for MDR1-selective chemotherapeutics: Primary screen using the drug-selected MDR subline cells KB-V1. KB-V1 MDR cells viability, CellTiter-Glo, 72 h. Potency, µM (series often up to 46.1 µM), most hits filed as cytotoxic. 3.4% of 400,000 active. AID 1347076, 2019; note: % is set by controls: 0 for no effect and ±100 for the full control effect; nearly all actives have a fitted effect of over 60% in size
#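 Cells of the MDR subline KB-V1 are plated, dosed with compound at multiple concentrations, and incubated 72 h at 37 degrees C; CellTiter-Glo is then added and luminescence read after 10 min.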
# * marks the source's active call; other numbers are inactive results; i = inactive; ? = inconclusive; · = not tested or not shown. The list is not random: actives were taken first. Their share in the collection is about 8.1%. Calls come from the whole dose curve; as a rule, active = well fitted curve in the direction sought with a large enough effect; inconclusive = small, poorly fitted or top-dose-only effect, or another doubt; inactive = no such curve, though single readings can be large; an effect the other way counts as inactive or inconclusive. Potency is the fitted concentration of half-maximal effect.
SMILES,SW480 rereplic,MCF10A rerep,ELG1 repair inh,KB-3-1 cytotox,KB-V1 cytotox
Cc1cc(NC(=O)CC#N)n(-c2nc3ccccc3[nH]2)n1,?,17.9%,11.6µM*,i,i
Cc1sc2nc(-c3cccnc3)nc(Cl)c2c1-c1ccccc1,0.5%,20.6µM*,?,i,13µM*
COc1ccc(OCCCn2c(CCNC(=O)C3CCCCC3)nc3ccccc32)cc1,·,·,·,i,i
CC(C)Cc1nnc(NC(=O)c2cc3c(s2)CCC3)s1,23.1µM*,23.1µM*,?,i,i
COc1ccc(OC)c(CN2C(=O)c3ccccc3C2c2nnnn2C(C)C)c1 (stereo not given),·,·,·,i,i
Cc1cccc(-c2noc(-c3ccc(N4CCN(C)CC4)c([N+](=O)[O-])c3)n2)c1,·,·,·,18.4µM*,i
O=C(CN1CCOCC1)Nc1c2c(nc3ccccc13)N(Cc1ccccc1)CC2,-2.6%,-3.2%,-4.7%,i,i
COc1ccc(/C=C2/CCC(CN3CCOCC3)C2=O)cc1 (stereo not given),14.6µM*,?,·,?,?
CCN(CC)S(=O)(=O)c1ccc(N2CCCC2)c(NC(=O)Cc2cc(OC)c(OC)c(OC)c2)c1,15.0%,4.3%,-11.1%,i,?
CCCCNc1c(-c2ccc(OC)c(SC3CCCCC3)c2)nc2ccc(C)cn12,105.2%,7.31µM*,?,?,?
CCCOc1ccc(N2C(=O)CC(NCC(=O)OCC)C2=O)cc1 (stereo not given),-6.4%,2.4%,·,i,i
CCOc1ccc(NC(=O)CN(C)C(=O)c2ccccc2CCc2ccccc2)cc1OCC,-0.3%,?,7.3µM*,i,?
Cc1nn(-c2ccccc2)c(OC(=O)c2ccc(F)cc2)c1S(=O)(=O)c1ccccc1,·,·,·,i,?
O=C1NC(Cc2ccc(O)cc2)c2nc3cc(F)ccc3c(=O)n2-c2cc3ccccc3cc21 (stereo not given),·,·,·,14.6µM*,?
Clc1nc(-c2ccccn2)nc2scc(-c3ccccc3)c12,?,?,?,?,11.6µM*
Cc1oc(S(=O)(=O)N2CCCC2)cc1C(=O)Nc1ccc(F)cc1,81.2%,-17.4%,?,i,?
O=C(CCCNS(=O)(=O)c1cccs1)N1CCN(c2cccc(Cl)c2)CC1,-9.8%,8.7%,23.1µM*,i,?
Cc1cc(C(=O)COC(=O)c2cnccn2)c(C)n1-c1ccc(Br)cc1,-5.4%,12.0%,7.4%,?,14.6µM*
COc1ccc(CCNC(=O)c2c(C)nn(-c3ccc(F)cc3)c2-n2cccc2)cc1OC,·,·,·,5.8µM*,5.17µM*
O=C(N/N=C/c1ccc(O)cc1O)/C(=C/c1ccccc1)CCO,?,18.4µM*,?,i,?
CCOc1ccc(C(=O)Nc2ccc(Cc3ccncc3)cc2)cc1Br,16.4µM*,?,?,?,i
Clc1ccc(-c2cn3c(n2)-c2ccccc2C3)cc1Cl,-1.9%,-2.2%,?,i,14.6µM*
COc1ccc(OC)c(NC(=O)C(C)n2nc(C)c3c(C)n(-c4ccccc4)nc3c2=O)c1 (stereo not given),·,·,·,i,i
Cc1ccc(N(CC(=O)N/N=C/c2cccnc2)S(=O)(=O)c2ccccc2)cc1,-42.8%,0.4%,?,i,i
O=C(Nc1ccc2c(c1)OCCO2)C(=O)c1c[nH]c2ccccc12,4.61µM*,9.2µM*,?,3.66µM*,i
SMILES,SW480 rereplic,MCF10A rerep,ELG1 repair inh,KB-3-1 cytotox,KB-V1 cytotox
COc1ccc(OCCn2c(CCNC(=O)C3CCCCC3)nc3ccccc32)cc1,·,·,·,i,i
O=C(/C=C/c1ccc(Cl)cc1)c1ccc([N+](=O)[O-])o1,?,8.2µM*,?,?,?
Cc1ccc2nc(NCc3ccccc3Cl)c3nnnn3c2c1,·,·,·,i,i
CCN(CC)C(=O)C1CCN(c2cc(C)nc3c(-c4ccc(OC)c(OC)c4)c(C)nn23)CC1,·,·,·,i,i
CCc1ccccc1N1C(=O)CN(Cc2cc(OC)c(OC)c(OC)c2)C1=S,20.1%,10.2%,-24.6%,i,i
COc1cccc(-c2ccccc2C2=CC(=O)CC(C)(C)C2=O)c1,·,·,·,i,i
CCC(=O)/C=C1/Sc2ccccc2N1CC,3.2%,?,-1.8%,i,i
C=CCn1c(=O)n2ncnc2c2c3c(sc21)CCCC3,-10.1%,-0.5%,-17.4%,i,14.6µM*
CCN(CC)c1ccc(/C=N/NC(=O)CNC(=O)C2COc3ccccc3O2)c(O)c1 (stereo not given),6.51µM*,6.51µM*,?,?,?
Cn1nnc2c(N3CCN(c4ccccc4F)CC3)ncnc21,·,·,·,i,i
CC(=O)c1cccc(NC(=S)NNC(=O)c2ccco2)c1,-1.5%,13.5%,?,i,i
O=c1[nH]c(/C=C/c2cccc3ccccc23)nc2ccccc12,?,?,?,i,i
CCOc1ccccc1NC(=O)CN1C(=O)CC(c2ccc(OC)c(OC)c2)Sc2ccccc21 (stereo not given),·,·,·,?,18.4µM*
C/C(=N\NC(=O)c1ccc(O)cc1)c1cccc(NC(=O)c2ccccc2C)c1,?,23.4%,29.0%,·,·
COc1cc(C2C=C(c3cccs3)Nc3ncnn32)cc(OC)c1OC (stereo not given),?,?,?,1.03µM*,3.66µM*
Cc1cccc(NC(=O)c2sc(NC(=O)COc3ccccc3)c(C#N)c2C)c1C,-3.6%,-10.0%,-3.3%,i,i
O=C(CNC(=O)c1cccs1)c1ccc(F)cc1,?,23.1µM*,?,i,i
CCN(CC)S(=O)(=O)c1cccc(C(=O)NCC2CCCO2)c1 (stereo not given),?,23.1µM*,-27.7%,i,i
COc1ccc(C2(C(=O)N3CCC(n4nc(-c5ccccc5)oc4=O)CC3)CC2)cc1,-18.7%,4.7%,10.3%,i,i
COc1ccccc1-c1cc(C(F)(F)F)nc(NCc2cccs2)n1,8.2%,?,15.9%,i,20.6µM*
Cc1cc(NC(=O)c2sccc2C)n(-c2nc3ccccc3[nH]2)n1,10.6%,?,?,?,?
